This passage reports cytotoxicity call results from the antibiotic and cytotoxicity screens of Wong et al. (2023).

SMILES strings stand for the structures. The campaign covered roughly 39,000 compounds. About 3,300 (8.5%) were called active. The sample as a whole holds a higher share of actives than the screen did.

This experiment relates to HepG2. As to the kind of experiment: cytotoxicity call (relative viability < 0.9). The following applies: 10 µM.
Turning to `C[C@@H]1CN([C@H](C)CO)C(=O)Cc2cc(NS(=O)(=O)c3ccccc3)ccc2O[C@@H]1CN(C)S(C)(=O)=O`, the cytotoxicity call is “inactive”.
Under `CCCNC(=O)Nc1ccc2c(c1)C(=O)N(C)C[C@@H](OC)[C@@H](C)CN(Cc1ccc(-c3ccccn3)cc1)[C@@H](C)CO2` stands “inactive”.
Under `C[C@@H]1CN([C@H](C)CO)C(=O)c2cc(NC(=O)Cc3ccccc3)ccc2O[C@@H](C)CCCCO[C@@H]1CN(C)Cc1ccc(Cl)c(Cl)c1` stands “inactive”.
With `COc1ccc(-c2cnc3c(c2)C(=O)N([C@H](C)CO)C[C@H](C)[C@H](CN(C)C(=O)Cc2cccnc2)O3)cc1` the entry was “inactive”; with `CN(C)Cc1cn(CC[C@H]2CC[C@@H](NS(=O)(=O)c3ccccc3)[C@@H](CO)O2)nn1`, “inactive”; with `CC(=O)C1CCC2C3CC=C4CC(OC(=O)CCC(=O)O)CCC4(C)C3CCC12C` (stereo unspecified), “inactive”.
Regarding `C[C@@H]1CN([C@@H](C)CO)C(=O)CCCn2nncc2CO[C@H]1CN(C)S(=O)(=O)c1ccc(Cl)cc1`, the cytotoxicity call was “inactive”.
In the case of `CC[C@@H](C)C(=O)O[C@H]1[C@@H]2CC3=C4CC(=O)O[C@@H](c5ccoc5)[C@]4(C)CC[C@@H]3[C@@](C)(C2=O)[C@@H](CC(=O)OC)C1(C)C`, the cytotoxicity call is “inactive”.
On to `C[C@H](CO)N1C[C@H](C)[C@H](CN(C)Cc2ccccc2)Oc2ccc(NC(=O)CCCCCC(=O)Nc3ccccc3N)cc2CC1=O`, for which the cytotoxicity call is “inactive”.
Regarding `COc1ccc(S(=O)(=O)N(C)C[C@H]2Oc3ccc(NS(=O)(=O)c4cn(C)cn4)cc3C(=O)N([C@H](C)CO)C[C@@H]2C)cc1`, the cytotoxicity call is “inactive”.
With `Cc1ccc(S(=O)(=O)N(C)C[C@@H]2Oc3ccc(NC(=O)Nc4ccc(C(F)(F)F)cc4)cc3CC(=O)N([C@@H](C)CO)C[C@H]2C)cc1` the entry was “active”; with `Nc1ccccc1C(=O)N1CCOCC1`, “inactive”.
Under `Cc1ccc(S(=O)(=O)N(C)C[C@@H]2OCCCC[C@H](C)Oc3ccc(NC(=O)C4CCCCC4)cc3C(=O)N([C@H](C)CO)C[C@@H]2C)cc1` stands “inactive”.
On to `Cc1ccc(S(=O)(=O)Nc2ccc3c(c2)C(=O)N([C@@H](C)CO)C[C@@H](C)[C@H](CN(C)Cc2ccc(C(F)(F)F)cc2)OCCCC[C@@H](C)O3)cc1`, for which the cytotoxicity call is “active”.
Under `COc1ccc(NC(C)=S)cc1C` stands “inactive”.
In the case of `CCCCCCCCNC[C@@H](O)[C@H](O)[C@@H](O)[C@@H](O)CO`, the cytotoxicity call is “inactive”.
Take `C[C@@H]1CCCCO[C@H](CN(C)S(=O)(=O)c2ccc(Cl)cc2)[C@@H](C)CN([C@@H](C)CO)C(=O)c2cc(NS(=O)(=O)c3ccc(F)cc3)ccc2O1`: the cytotoxicity call is “inactive”.
With `CCCNC(=O)C[C@H]1CC[C@@H]2[C@@H](COc3ccc(NS(=O)(=O)c4ccccc4C)cc3C(=O)N2C)O1` the entry was “inactive”; with `C[C@H]1CN([C@@H](C)CO)C(=O)c2cc(NS(=O)(=O)c3ccc(F)cc3)ccc2O[C@@H]1CN(C)S(C)(=O)=O`, “inactive”; with `Nc1ccc2c(c1)nc(CO)n2CCO`, “inactive”.
Take `CCS(=O)(=O)N1C[C@]2(CN(C2)C(=O)Nc2ccc(cc2F)F)c2c(n(c3cc(ccc23)OC)C)[C@@H]1CO`: the cytotoxicity call is “inactive”.
Under `C[C@@H]1CCCCO[C@@H](CN(C)C(=O)Nc2cccc3ccccc23)[C@H](C)CN([C@H](C)CO)C(=O)c2cc(NC(=O)C3CCCCC3)ccc2O1` stands “active”; under `C[C@H]1CN([C@@H](C)CO)C(=O)Cc2cc(NC(=O)Nc3ccc4c(c3)OCO4)ccc2O[C@H]1CN(C)Cc1ccc(Cl)c(Cl)c1`, “active”; under `C[C@H]1CCCCO[C@H](CN(C)C(=O)Nc2ccc3c(c2)OCO3)[C@@H](C)CN([C@@H](C)CO)C(=O)c2cc(NS(=O)(=O)c3ccc(F)cc3)ccc2O1`, “inactive”.
With `CCCCCCOc1cccc(N)c1` the entry was “inactive”; with `CC(C)Cn1c(N)cc(=O)n(C)c1=O`, “inactive”; with `COc1ccc(NC(=O)Nc2ccc3c(c2)[C@@H]2C[C@@H](CC(=O)N4CCN(C)CC4)O[C@@H](CO)[C@@H]2O3)cc1`, “inactive”.
Turning to `C=C1CC2C3C=C(C)C4=CC(=O)CCC4(C)C3CCC2(C)C1(OC(C)=O)C(C)=O` (stereo unspecified), the cytotoxicity call is “inactive”.
With `CCNC1CC(N)C(OC2OC(CN)=CCC2N)C(O)C1OC1OCC(C)(O)C(NC)C1O.O=S(=O)(O)O.O=S(=O)(O)O` (stereo unspecified) the entry was “inactive”.
Regarding `CN1C(=O)c2cc(NC(=O)c3ccc(C(F)(F)F)cc3)ccc2OC[C@@H]2O[C@H](CC(=O)NC3Cc4ccccc4C3)CC[C@H]21`, the cytotoxicity call is “inactive”.
With `C[C@@H]1CN([C@@H](C)CO)C(=O)c2cc(NC(=O)Nc3ccc4c(c3)OCO4)ccc2O[C@@H](C)CCCCO[C@@H]1CN(C)CC1CCCCC1` the entry was “inactive”.
With `C[C@@H]1CN([C@@H](C)CO)C(=O)c2cc(NC(=O)Nc3ccc(C(F)(F)F)cc3)ccc2O[C@@H](C)CCCCO[C@@H]1CN(C)Cc1ccccc1` the entry was “active”; with `C[C@H]1CN([C@@H](C)CO)C(=O)c2cc(NC(=O)Nc3cccc4ccccc34)ccc2O[C@H]1CN(C)S(=O)(=O)c1ccccc1`, “inactive”.
Take `C[C@@H]1CCCCO[C@H](CN(C)Cc2ccc3c(c2)OCO3)[C@H](C)CN([C@@H](C)CO)C(=O)c2cc(NC(=O)C3CCCCC3)ccc2O1`: the cytotoxicity call was “active”.
For the molecule `C[C@H](CO)N1C[C@H](C)[C@H](CN(C)C(=O)Nc2ccc(C(C)(C)C)cc2)OCc2cnnn2CCCC1=O`, the cytotoxicity call was “inactive”.
Under `Nc1cccc(=O)[nH]1` stands “inactive”; under `C[C@H]1CCCCO[C@H](CN(C)Cc2ccccc2)[C@@H](C)CN([C@@H](C)CO)C(=O)c2cc(NC(=O)Nc3ccc(F)cc3)ccc2O1`, “active”; under `C[C@@H]1O[C@@H](O[C@H]2[C@H](O)[C@@H](O)[C@H](OC(=O)[C@]34CCC(C)(C)C[C@H]3C3=CC[C@H]5[C@@]6(C)CC[C@H](O[C@@H]7O[C@H](C(=O)O)[C@@H](O)[C@H](O)[C@H]7O)C(C)(C)[C@@H]6CC[C@@]5(C)[C@]3(C)CC4)O[C@@H]2CO)[C@H](O)[C@H](O)[C@H]1O`, “inactive”.
For the molecule `CO/N=C1\C[C@]2(C[C@@H]3C[C@@H](C/C=C(\C)C[C@@H](C)/C=C/C=C4\CO[C@@H]5[C@H](O)C(C)=C[C@@H](C(=O)O3)[C@]45O)O2)O[C@H](/C(C)=C/C(C)C)[C@H]1C`, the cytotoxicity call is “active”.
With `C[C@H]1CN([C@@H](C)CO)C(=O)c2c(c3ccccc3n2C)-c2ccccc2CO[C@H]1CN(C)CC1CCCCC1` the entry was “inactive”; with `O=C1NCc2ccccc21`, “inactive”.
With `COC(=O)[C@@]12OC[C@]34[C@H]([C@@H](O)[C@@H]1O)[C@@]1(C)CC(=O)C(=O)[C@H](C)[C@@H]1C[C@H]3OC(=O)[C@H](OC(=O)/C=C(\C)C(C)C)[C@@H]24`, the cytotoxicity call was “active”.
Regarding `Cl.N=C(N)NCCCC(N)C(=O)O` (stereo unspecified), the cytotoxicity call was “inactive”.
For the molecule `C[C@@H]1CN([C@H](C)CO)C(=O)c2cc(NC(=O)C3CCCCC3)ccc2O[C@@H](C)CCCCO[C@H]1CN(C)S(=O)(=O)c1ccc(F)cc1`, the cytotoxicity call was “inactive”.
In the case of `C[C@H]1CCCCO[C@H](CN(C)Cc2ccc3c(c2)OCO3)[C@@H](C)CN([C@@H](C)CO)C(=O)c2cc(NC(=O)Nc3ccccc3)ccc2O1`, the cytotoxicity call was “inactive”.
With `Cc1noc(C)c1S(=O)(=O)N(C)C[C@H]1Oc2c(NS(=O)(=O)c3ccccc3)cccc2C(=O)N([C@@H](C)CO)C[C@H]1C` the entry was “inactive”.
In the case of `COc1cccc(NC(=O)N(C)C[C@@H]2Oc3cc(C#CC4(O)CCCC4)ccc3S(=O)(=O)N([C@@H](C)CO)C[C@H]2C)c1`, the cytotoxicity call was “inactive”.
For `c1cc([C@@H]2CNCCN2)[nH]n1`, the cytotoxicity call is “inactive”.
Under `C[C@@H]1CCCCO[C@@H](CN(C)Cc2ccc(C(=O)Nc3ccccc3N)cc2)[C@@H](C)CN([C@H](C)CO)C(=O)c2cc(NC(=O)c3ccncc3)ccc2O1` stands “inactive”.
With `C[C@H](CO)N1C[C@H](C)[C@@H](CN(C)C(=O)Nc2ccccc2)Oc2ccc(NC(=O)Nc3ccc(C(F)(F)F)cc3)cc2CC1=O` the entry was “inactive”; with `C[C@H]1CN([C@@H](C)CO)C(=O)c2cccc(NS(=O)(=O)c3ccc(F)cc3)c2O[C@@H]1CN(C)CC1CC1`, “inactive”.
